A selection: hits, their analogues and other compounds. The true share with any hit is near 3.8%.
FGF22 binding: FGF22 (human) thermal shift binding; Q9HCT0; recombinant FGF22 thermal shift, SYPRO orange fluorescence; percent of sucrose octasulfate shift, DMSO zero; activity (Tm shift, normalised), % at 9.99 µM; 340,000 compounds, 1.5% hits; AID 651658;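 active means mean Tm shift, scaled 0 neutral to 100 positive control, at about 1.3% or above, every replicate too, limit read from the data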
Target sequence (Q9HCT0 whole entry, looked up): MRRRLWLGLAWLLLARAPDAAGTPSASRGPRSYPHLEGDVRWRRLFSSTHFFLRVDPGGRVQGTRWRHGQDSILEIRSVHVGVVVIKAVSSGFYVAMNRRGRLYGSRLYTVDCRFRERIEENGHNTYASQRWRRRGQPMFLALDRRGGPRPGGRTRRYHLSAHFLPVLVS
ADAM17 inh: inhibitors of human ADAM17 | inhibition, % at 6.95 µM | 370,000 compounds, 0.83% hits | P78536 | recombinant ADAM17, EDANS/DABCYL FRET peptide cleavage | AID 720648;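 active means inhibition above the mean of compounds lying between control limits plus 3 SD, set per campaign, cut at about 8.5% in these data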;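 further: 0% = DMSO-only wells as the low control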
ADAM10 inh: ADAM10 inhibition, QFRET primary screen; recombinant ADAM10, EDANS/DABCYL FRET peptide cleavage, 3 h; inhibition, % at 7 µM; 370,000 compounds, 0.62% hits; AID 720582;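 active means inhibition above a per-campaign cutoff equal to the mean of compounds falling between control-based bounds plus 3 SD, cut at about 20% in these data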;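 further: 0% = DMSO wells while the 100% control is not disclosed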
KLK7 zymogen act: activators of human kallikrein-7 zymogen; purified proKLK7, EDANS-DABCYL substrate fluorescence; 100% is mature enzyme control, 0% vehicle; 370,000 compounds, 0.9% hits; activation, % at 7 µM; P49862; AID 652039;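 active means activation above the mean of all tested compounds plus 3 SD, computed per campaign excluding outliers beyond control limits, cut at about 13% in these data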
Target sequence (P49862 whole entry, looked up): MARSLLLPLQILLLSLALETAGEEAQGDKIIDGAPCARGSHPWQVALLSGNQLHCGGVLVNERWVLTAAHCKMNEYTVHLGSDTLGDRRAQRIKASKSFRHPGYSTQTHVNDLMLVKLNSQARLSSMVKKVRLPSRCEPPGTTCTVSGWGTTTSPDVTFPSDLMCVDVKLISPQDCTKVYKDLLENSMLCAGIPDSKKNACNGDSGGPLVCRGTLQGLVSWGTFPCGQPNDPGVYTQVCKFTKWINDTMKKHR
Ecoli rRNA inh: inhibitors of bacterial rRNA selective over humanized ribosomes; GFP signal change (wild-type ribosome), % (test concentration not listed); 350,000 compounds, 1.6% hits; E. coli WT GFP vs humanized-ribosome RFP mutants, fluorescence, 24 h; hits give low values; DMSO median 0, no signal -100;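 active means significant combined selectivity score with lowered wild-type GFP, culture density cut under 30%, mutant RFP and density less affected; inactive means any of these conditions unmet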
ADAM10 ctr: ADAM10 inhibition, counter-screen for ADAM17 exosite hits. shares compounds with ADAM17 inh. AID 743256. inhibition, % at 6.95 µM. 2,900 compounds, 47% hits. recombinant ADAM10, EDANS/DABCYL FRET peptide cleavage, 3 h;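 active means mean inhibition over the triplicate runs exceeds the activity threshold set in the earlier primary screen, cut at about 20% in these data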;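 further: 0% = DMSO wells and 100% = marimastat wells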
ADAM17 confirm: human ADAM17 inhibition, confirmation. shares compounds with ADAM17 inh. recombinant ADAM17, EDANS/DABCYL QFRET peptide cleavage. inhibition, % at 6.95 µM. 2,900 compounds, 65% hits;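 active means mean inhibition across replicates above the hit cutoff set in the primary screen, cut at about 8.5% in these data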;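 further: 0% = DMSO wells and 100% = marimastat wells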
Active calls of the source: *; / = not tested or not shown.

SMILES	FGF22 binding	ADAM17 inh	ADAM10 inh	KLK7 zymogen act	Ecoli rRNA inh	ADAM10 ctr	ADAM17 confirm
Cc1ccc(Cn2nnc3c2-c2cc(F)ccc2S(=O)(=O)N(C(C)(C)C)C3)cc1	/	9.5*	18.3	0.1	/	23.0*	10.7*
Fc1ccccc1-c1nc(NCc2ccco2)c2ccccc2n1	0.1	0.0	5.3	0.5	-6.5	/	/
CCCNC(=O)c1cc2c(c(-c3cccc(-c4ccc(F)cc4)c3)n1)[C@H](CCO)N(S(=O)C(C)(C)C)C2 (some centres undefined)	-0.1	10.3*	12.8	0.4	-3.6	14.5	10.4*
O=C(N[C@H]1C/C=C\C[C@@H](CC(=O)N(CCO)Cc2ccccc2)C(=O)N[C@H](Cc2c[nH]c3ccccc23)COC1=O)OCC1c2ccccc2-c2ccccc21	0.1	10.3*	9.2	0.9	9.6	21.0*	13.0*
CCn1cc(Cl)c(C(=O)N2N=C(c3ccc4ccccc4c3)CC2c2ccccc2O)n1 (centres undefined)	-0.6	0.5	-6.5	0.2	-3.6	/	/
C[C@H](O)C#Cc1ccc2c(c1)O[C@@H](CN(C)C(=O)c1ccncc1)[C@H](C)CN([C@H](C)CO)S2(=O)=O	0.1	/	/	/	5.9	/	/
C/C=C/c1cnc2c(c1)C(=O)N([C@H](C)CO)C[C@@H](C)[C@H](CN(C)C(=O)C1CC1)O2	/	/	/	/	0.1	/	/
CCO[C@@H]1OC(C(=O)N2CCN(Cc3ccccc3)CC2)=C[C@H](c2ccc(Br)cc2)[C@H]1CCCO	/	10.2*	18.8	0.1	/	4.4	7.4
COc1ccc(CCCc2n[nH]c(=S)n2C)cc1C	0.0	-8.7	-12.2	-0.3	6.6	/	/
COc1cccc(CN(C)C(=O)c2cc(COc3ccc(-n4cncn4)cc3)on2)c1	0.0	8.7*	7.8	0.8	-2.9	3.1	4.4
Cn1nc(-c2ccccc2)c(CSc2ccccc2)c1Cl	/	9.3*	7.4	0.1	/	12.7	9.3*
COC(=O)Nc1nnc(-c2ccccc2OC)s1	0.0	-45.7	-121.0	-12.5	-3.9	/	/
O=P(Cc1ccccc1)(c1ccccc1)c1ccccc1	/	0.8	1.6	-0.6	/	/	/
COc1cccc(-c2ccc3c(c2)[C@@H]2[C@@H](CCN2S(=O)(=O)c2cccc(OC)c2)[C@@H](CO)N3)c1	0.4	/	/	/	-1.8	/	/
COc1ccc(NC(=O)c2cccc(N3C(=O)C4C5CCC(C5)C4C3=O)c2)cc1 (centres undefined)	-0.2	11.0*	2.0	0.5	-4.6	11.9	7.8
Nc1nc(N(Cc2ccccc2)Cc2ccccc2)nc(C(F)(F)F)n1	0.4	9.1*	16.9	-0.8	-3.0	9.3	8.9*
Cc1ccc(S(=O)(=O)NCCC(c2ccc(F)cc2)c2ccco2)cc1 (centres undefined)	0.4	9.7*	14.9	0.4	/	20.7*	12.3*
Cc1noc(C)c1NC(=O)NCC[C@H]1CC[C@@H](NC(=O)Nc2cccc(F)c2)[C@H](CO)O1	-0.4	/	/	/	-0.2	/	/
Cc1ccc(OCc2nnc(SCC(=O)Nc3cccc4ccccc34)n2Cc2ccco2)cc1	/	10.0*	16.8	0.0	/	38.8*	19.3*
COc1cccc(N=C2SC(C(=O)Nc3ccc(F)cc3)CC(=O)N2C)c1 (centres undefined)	/	10.3*	6.6	0.2	/	25.1*	10.5*
CCCCOC(=O)C1=C(C)Nc2nnnn2C1c1ccccc1Cl (centres undefined)	/	9.6*	13.6	0.6	/	15.7	8.4
Cc1ccc(OCCC(=O)OCC(=O)Nc2ccc(C)c(S(=O)(=O)N3CCOCC3)c2)cc1	0.4	9.1*	0.5	0.3	5.5	9.6	6.7

Screening data as filed in PubChem BioAssay.
